Source: PubChem BioAssay (National Center for Advancing Translational Sciences (NCATS))
This is a sample that favours compounds with a hit; in the whole collection about 18% have one here.
TDP1 inh – inhibitors of human tyrosyl-DNA phosphodiesterase TDP1 | AID 485290 | Potency, µM (series often up to 130 µM), most hits filed as inhibitors | recombinant TDP1, AlphaScreen DNA substrate cleavage | 350,000 tested, 0.28% active; further: nearly all actives have a fitted effect of over 40% in size
Target sequence (Q9NUW8 whole entry, looked up): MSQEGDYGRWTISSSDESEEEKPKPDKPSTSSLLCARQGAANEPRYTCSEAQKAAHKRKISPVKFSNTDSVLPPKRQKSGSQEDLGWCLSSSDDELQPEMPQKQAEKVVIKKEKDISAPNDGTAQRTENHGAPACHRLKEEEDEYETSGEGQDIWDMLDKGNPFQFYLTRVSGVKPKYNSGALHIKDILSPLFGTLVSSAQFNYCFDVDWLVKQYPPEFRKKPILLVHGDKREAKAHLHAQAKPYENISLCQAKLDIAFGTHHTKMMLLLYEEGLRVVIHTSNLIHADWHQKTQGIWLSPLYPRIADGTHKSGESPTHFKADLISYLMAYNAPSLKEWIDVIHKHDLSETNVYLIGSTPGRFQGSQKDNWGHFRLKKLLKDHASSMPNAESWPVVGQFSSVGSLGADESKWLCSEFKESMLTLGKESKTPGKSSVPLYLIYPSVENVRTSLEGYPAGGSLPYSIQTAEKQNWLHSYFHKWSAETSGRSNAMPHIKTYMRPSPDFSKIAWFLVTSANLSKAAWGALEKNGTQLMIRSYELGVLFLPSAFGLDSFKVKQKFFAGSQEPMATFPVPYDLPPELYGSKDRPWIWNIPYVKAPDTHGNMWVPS
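Tdp1 1 nM final; 15 min RT w/ cpd; substrate 15 nM, 5 min; beads 10 ug/ml, 10 min; AlphaScreen read. Neg ctrl: no enzyme.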
VDR inhibitor – blocks the human vitamin D receptor. P11473. VDR-SRC2-3 peptide fluorescence polarization, 2 h. Potency, µM, hits mostly inhibitors. 400,000 tested, 0.93% active. AID 504847
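Fluorescence polarization assay measuring small-molecule disruption of VDR binding to the coregulator peptide SRC2-3. Compounds were pin-transferred (23 nl) into the reagent mix and incubated 2 h at room temperature before reading.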
GCN5L2 inh – blocks human GCN5L2 histone acetyltransferase; GCN5L2 HAT assay, ThioGlo1 CoA-SH fluorescence; Q92830; AID 504327; 390,000 tested, 0.21% active; Potency, µM (doses to about 58.9 µM), usual class: inhibitors
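GCN5L2 (20nM final) in 50mM HEPES, 0.1mM EDTA pH 7.5, 0.01% Tween-20 was preincubated 15 min at room temperature with compound, then given ThioGlo1 (50uM), H3(1-25) peptide (75uM) and acetyl-CoA (70uM); CoA-thiol fluorescence (Ex340/Em540) was read at 0 and 20 min.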
PLK1 PBD block – PLK1 (human) polo-box domain binding inhibition; Plk1 PBD binding of FITC phosphopeptide, fluorescence polarization; 360,000 tested, 2.8% active; AID 720504; Potency, µM, actives largely listed as inhibitors; further: series mostly up to about 57 µM; nearly all actives have a fitted effect of over 65% in size
DT40 TDP1 CPT – DT40-hTDP1 cell growth loss with CPT; 420,000 tested, 12% active; chicken DT40 Tdp1-/-;hTDP1 cells + 20 nM CPT, ATP luminescence, 48 h; AID 686979; Potency, µM (titrated, usually from 46.2 µM), most hits filed as inhibitors; further: nearly all actives have a fitted effect of over 55% in size
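Cell growth measured by CellTiter-Glo luminescence after a minimum 48 h, 37 C compound exposure with 20 nM CPT in Tdp1-knockout DT40 cells stably expressing hTDP1, seeded 400/well; qHTS titration format.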
DT40 TDP1 no CPT – qHTS for Inhibitors of human tyrosyl-DNA phosphodiesterase 1 (TDP1): qHTS in cells in absence of CPT. DT40 Tdp1-/- hTDP1 cells, no CPT, ATP luminescence, 48 h. 420,000 tested, 15% active. Potency, µM (highest dose often 46.2 µM), usual class: inhibitors; further: nearly all actives have a fitted effect of over 55% in size
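Compound effects on proliferation are scored in DT40 Tdp1-/-;hTDP1 cells in the absence of CPT. ATP levels (CellTiter-Glo luminescence) are recorded after a ≥48 hr, 37 °C incubation.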
A number is an active result; i = inactive; ? = inconclusive; nt = not tested or not shown; [ ] = remark or other dose. The call rests on the fitted dose curve; in most records, active means well fitted curve in the direction sought with a large enough effect; inconclusive means small, poorly fitted or top-dose-only effect, or another doubt; inactive means no such curve, though single readings can be large; an effect the other way counts as inactive or inconclusive.

SMILES	TDP1 inh	VDR inhibitor	GCN5L2 inh	PLK1 PBD block	DT40 TDP1 CPT	DT40 TDP1 no CPT
CCn1c(-c2cccc(OC)c2)nc2cc(NC(C)=O)cc(C(=O)N3CCC[C@H]3C(=O)OC)c21	nt	nt	nt	nt	i	i
COc1ccccc1NC(=O)Nc1nc(CC(=O)NCc2ccc(F)cc2)cs1	nt	i	i	i	9.2µM	16.4µM
O=C(Cc1ccc(Cl)cc1)Nc1ccccc1N1CCOCC1	i	i	?	i	?	16µM
Cc1ccc(-c2cn3c(n2)sc2cc(C(=O)NCCC4=CCCCC4)ccc23)cc1	i	i	i	nt	i	i
O=C(Nc1c(C(=O)N2CCN(c3ccccc3F)CC2)oc2ccccc12)c1cccc(F)c1	i	i	i	nt	?	?
CCN1CCOC(=O)C1CC(=O)Nc1cc(Cl)ccc1OC (stereo unspecified)	i	i	i	nt	4.61µM	2.59µM
Oc1ccc(CCc2ccccc2F)c2cccnc12	i	nt	nt	nt	nt	nt
COc1ccc(C(=O)N2CCC(C)(C(=O)NS(=O)(=O)C3CC3)C2)c(OC)c1 (stereo unspecified)	nt	nt	nt	i	i	i
CC12C(=O)N(c3nccs3)C(=O)C1C1C=CC2C1 (stereo unspecified)	22.4µM	i	i	i	i	i
O=C(O)c1ccccc1C(=O)N1CCN(c2cccc(Cl)c2)CC1	i	i	i	i	i	i
Cc1ccc(C)c(CSC2=NCCN2S(=O)(=O)c2ccccc2)c1	nt	i	i	i	18.4µM	16.4µM
O=C(COC(=O)C1CC1)NCCc1ccc(Cl)cc1	i	i	i	i	i	i
O=C(OC1C2CCC1C1CN(CCc3ccccc3)CC12)c1ccccc1 (stereo unspecified)	i	i	i	i	?	16.4µM
CCOc1ccc(NC(=O)CN2C(=O)COc3ccc(S(=O)(=O)N4CCCC4)cc32)cc1	i	i	i	i	?	?
CCCCCCCCCCCCC/C=C/[C@@H](O)[C@@H](N)COP(=O)(O)O	i	i	i	nt	nt	nt
Cc1nc(-c2ccc(NC(=O)c3ccco3)cc2)cs1	nt	i	i	i	13µM	?
Cc1ccc(S(=O)(=O)N2CCN(C(=O)c3c(-c4ccccc4)noc3C)CC2)cc1C	i	i	i	i	?	i
Cc1c(O)cnc2nn(-c3ccccc3)c(=N)n12	nt	nt	nt	i	i	i
Cc1ccc(C=C(C#N)C(=O)c2ccccc2)cc1	nt	nt	nt	1.9µM	i	i
COc1ccc(NC(=O)c2cnn3c(C(F)(F)F)cc(-c4ccco4)nc23)cc1OC	i	i	i	i	?	?
N#Cc1c(N)sc(=S)c2c1CCCCC2	10µM	?	?	21.2µM	?	i
COc1ccc(-c2nc3ccccc3c(=O)n2N)cc1	i	i	i	i	i	i
C[C@H]1Cc2c(COc3ccccc3)nc3c(c2CO1)CN(C(=O)c1ccco1)CC3	i[12.3 µM]	nt	nt	nt	nt	nt
Cn1c(N)c(C(=O)COC(=O)C2(c3ccc(F)cc3)CCCC2)c(=O)n(C)c1=O	i	i	i	i	?	18µM
O=C(Nc1ccc2nc3n(c(=O)c2c1)CCCC3)c1cccc(F)c1	nt	i	i	i	i	i
SMILES	TDP1 inh	VDR inhibitor	GCN5L2 inh	PLK1 PBD block	DT40 TDP1 CPT	DT40 TDP1 no CPT
O=C(/C=C/c1ccccc1[N+](=O)[O-])Nc1cc(S(=O)(=O)N2CCOCC2)ccc1N1CCOCC1	nt	i	nt	i	i	i
COc1ccccc1/C=C/c1nc(C#N)c(NCc2ccccc2)o1	i	i	i	nt	?	?
COc1cccc(C2c3[nH]c4ccccc4c3C[C@H]3C(=O)N(C4CCN(Cc5ccccc5)CC4)CC(=O)N23)c1 (stereo partly specified)	nt	i	i	i	23µM	?
CC(C(=O)N1CCN=C1c1ccccc1)N1C(=O)c2ccccc2C1=O (stereo unspecified)	i	i	i	i	i	i
CCOc1ccc(Nc2ncnc3c2nc2n3CCCCC2)cc1	i	i	i	nt	?	20.6µM
Cc1ccc(C)c(Nc2c([N+](=O)[O-])c(=O)oc3ccccc23)c1	i	i	i	i	23.1µM	10.3µM
CCCCNC(=O)CSc1c2c(nc3ccc(Cl)cc13)CCCC2	i	i	i	nt	?	?
Cc1cc(CN2CCCC(C(=O)Nc3ccc(-c4nc5ccccc5[nH]4)cc3)C2)n[nH]1 (stereo unspecified)	i	i	i	i	18µM	?
COc1cccc(-c2ccc(NC(=O)C3CCCN(Cc4ccc(CO)o4)C3)cc2)c1 (stereo unspecified)	i	i	i	i	16µM	16µM
O=C(c1ccc2c(c1)N(Cc1ccc(Cl)cc1)C(=O)c1ccccc1S2(=O)=O)N1CCc2ccccc21	i	i	i	nt	5.8µM	7.3µM
CC1C(=O)N(S(=O)(=O)c2ccc([N+](=O)[O-])cc2)[C@H]1c1ccc2ccccc2c1 (stereo partly specified)	i	?	nt	nt	nt	nt
CCN(CC(=O)Nc1c(F)cccc1F)C(=O)c1ccc(C)c(S(=O)(=O)N2CCCCC2)c1	i	i	i	i	i	i
COc1ccccc1NC(=O)CSc1nc2ccccc2c2nc(-c3ccccc3)nn12	i	i	i	nt	i	i
CCCCCCn1cnc2c(oc3nc4c(cc32)CCCC4)c1=O	i	i	?	i	23µM	i
Cc1cc2c(cc1Cl)C(c1ccccc1C)CC(=O)O2 (stereo unspecified)	i	i	i	nt	nt	nt
C[C@H](CO)N1C[C@H](C)[C@@H](CN(C)S(=O)(=O)c2ccccc2C#N)OCc2cn(nn2)CCCC1=O	nt	nt	nt	i	i	i
Cc1cc2nn(-c3ccc(F)cc3)nc2cc1NC(=O)c1cccc2c(Cl)cccc12	i	i	i	nt	2.9µM	?
O=C(NCc1ccco1)c1ccc2c(c1)N(Cc1ccccc1F)C(=O)c1ccccc1S2(=O)=O	i	i	i	nt	i	?
O=C(O)CNC(=O)CCn1nnc2ccccc2c1=O	nt	?	i	30µM	?	?
CCOc1ccc(N(CC)S(=O)(=O)N2CCCC(C(=O)NCCc3ccccc3OC)C2)cc1 (stereo unspecified)	i	i	i	nt	21µM	?
CN(CC(=O)Nc1ccc(N2CCOCC2)cc1)CC(=O)Nc1ccc(Cl)cc1[N+](=O)[O-]	i	i	i	i	?	26µM
COC(=O)c1c(NC(=O)Cn2nc(C(F)F)cc2C(F)F)sc(C)c1C	i	i	i	15µM	?	?
O=C(NCCN1CCCCC1)c1ccc(Cn2c(SCc3cccc(F)c3)nc3cccnc32)cc1	i	i	i	nt	?	?
COc1ccc(OC)c(C2CC(=O)c3c([nH]c(C(=O)OC4CCC(C)CC4)c3C)C2)c1 (stereo unspecified)	i	i	i	nt	15µM	8.2µM
